Test results as given in PubChem BioAssay (NCATS).
Results filed as inconclusive are left out. The source made the active and inactive calls. Calls follow the shape of the dose curve; as a rule, active = well fitted curve in the direction sought with a large enough effect; inconclusive = small, poorly fitted or top-dose-only effect, or another doubt; inactive = no such curve, though single readings can be large; an effect the other way counts as inactive or inconclusive.

How the values were obtained:
[1] = test system: MCC-13; experiment: qHTS assay to identify novel small-molecules to repurpose for Merkel cell carcinoma treatment (AID 1296009); settings: MCC and control cell lines, CellTiter-Glo viability, 72 h; series mostly up to 46 µM; also: nearly all actives have a fitted effect of over 60% in size
Summary of the method: (§1)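 72 hr, 37 degree celsius; NPC 8-pt / MIPE 11-pt dose response; compound pinned in DMSO; CellTiter-Glo, 10 min RT, luminescence; normalized to no-cell and DMSO controls.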

[2] = test system: MCC-26; experiment: as above; settings: MCC and control cell lines, CellTiter-Glo viability, 72 h; series mostly up to 46 µM
Summary of the method: as §1

[3] = test system: MKL-1; experiment: as above; settings: MCC and control cell lines, CellTiter-Glo viability, 72 h; series mostly up to 46 µM
Summary of the method: as §1

[4] = test system: MKL-2; experiment: as above; settings: MCC and control cell lines, CellTiter-Glo viability, 72 h; series mostly up to 46 µM
Summary of the method: as §1

[5] = test system: UISO; experiment: as above; settings: MCC and control cell lines, CellTiter-Glo viability, 72 h; series mostly up to 46 µM
Summary of the method: as §1

[6] = test system: WaGa; experiment: as above; settings: MCC and control cell lines, CellTiter-Glo viability, 72 h; series mostly up to 46 µM
Summary of the method: as §1

[7] = test system: C33A; experiment: Primary qHTS to identify gynecologic anti-cancer compounds using libraries of approved drugs and bioactive compounds (AID 1345084); settings: Gynecologic cancer cell panel viability, ATPlite luminescence, 48 h; series mostly up to 57.5 µM; also: nearly all actives have a fitted effect of over 55% in size
Summary of the method: (§2)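 Cells, 1,000 per well, were allowed to settle for 16 h at 37 C before compound addition. Five concentrations were tested for 48 h, and viability was read by ATPlite luminescence after 15 min at room temperature.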

[8] = test system: CAOV3; experiment: as above; settings: Gynecologic cancer cell panel viability, ATPlite luminescence, 48 h; series mostly up to 57.5 µM
Summary of the method: as §2

[9] = test system: CASKI; experiment: as above; settings: Gynecologic cancer cell panel viability, ATPlite luminescence, 48 h; series mostly up to 57.5 µM
Summary of the method: as §2

Measured: Potency

CC(=O)NC(=O)c1ccccc1O
inactive: [1] | [2] | [3] | [4] | [5] | [6] | [7] | [8] | [9]

Cc1nc(-c2ccc(Cl)cc2)oc1COC(C)(C)C(=O)O
inactive: [1] | [2] | [3] | [4] | [5] | [6] | [7] | [8] | [9]

COc1ccc(CN(CCN(C)C)c2ncccn2)cc1
inactive: [1] | [2] | [3] | [4] | [5] | [6] | [7] | [8] | [9]

O=C(O)C1(C(=O)O)CCC1.[NH2-].[NH2-].[Pt+2]
inactive: [1] | [2] | [3] | [4] | [5] | [6] | [7] | [8] | [9]

NS(=O)(=O)c1cc(C(=O)O)cc(N2CCCC2)c1Oc1ccccc1
inactive: [1] | [2] | [3] | [4] | [5] | [6] | [7] | [8] | [9]

CO[C@]12C[C@@H](COC(=O)c3cncc(Br)c3)CN(C)[C@@H]1Cc1cn(C)c3cccc2c13
inactive: [1] | [2] | [3] | [4] | [5] | [6] | [7] | [8] | [9]

O=C(O)CCC(=O)Nc1ccc(S(=O)(=O)Nc2nccs2)cc1
inactive: [1] | [2] | [3] | [4] | [5] | [6] | [7] | [8] | [9]

CC(=O)OCC(=O)[C@H]1CC[C@H]2[C@@H]3CCC4=CC(=O)CC[C@]4(C)[C@H]3CC[C@]12C
inactive: [1] | [2] | [3] | [4] | [5] | [6] | [7] | [8] | [9]

CC1=C(C(=O)O)N2C(=O)[C@@H](NC(=O)[C@H](N)c3ccccc3)[C@H]2SC1
inactive: [1] | [2] | [3] | [4] | [5] | [6] | [7] | [8] | [9]

O=C(Nc1cccc(C2=NCCN2)c1)Nc1cccc(C2=NCCN2)c1
inactive: [1] | [2] | [3] | [4] | [5] | [6] | [7] | [8] | [9]

Cc1ccc(S(=O)(=O)NC(=O)NC2CCCC2)cc1
inactive: [1] | [2] | [3] | [4] | [5] | [6] | [7] | [8] | [9]

CC(=O)NCCCCCC(=O)O
inactive: [1] | [2] | [3] | [4] | [5] | [6] | [7] | [8] | [9]

CCCCCCCCOc1ccc(C(=O)c2ccccc2)c(O)c1
inactive: [1] | [2] | [3] | [4] | [5] | [6] | [7] | [8] | [9]

CC(=O)Nc1ncc([N+](=O)[O-])s1
inactive: [1] | [2] | [3] | [4] | [5] | [6] | [7] | [8] | [9]

CC(CNC1CCCCC1)OC(=O)c1ccccc1 (configuration not stated)
inactive: [1] | [2] | [3] | [4] | [5] | [6] | [7] | [8] | [9]

O=C1C(O)=C(O)C(=O)C(O)=C1O
inactive: [1] | [2] | [3] | [4] | [5] | [6] | [7] | [8] | [9]

O=C(NCCc1c[nH]c2ccccc12)c1cccnc1
inactive: [1] | [2] | [3] | [4] | [5] | [6] | [7] | [8] | [9]

O=C(O)CCNC(=O)c1ccccc1
inactive: [1] | [2] | [3] | [4] | [5] | [6] | [7] | [8] | [9]

O=C1C(=O)c2ccccc2C(O)=C1C1CCC(c2ccc(Cl)cc2)CC1 (configuration not stated)
inactive: [1] | [2] | [3] | [4] | [5] | [6] | [7] | [8] | [9]

CCOc1ccccc1OCCN[C@H](C)Cc1ccc(OC)c(S(N)(=O)=O)c1
inactive: [1] | [2] | [3] | [4] | [5] | [6] | [7] | [8] | [9]

CCCCCCCCCCCCCCCCO
inactive: [1] | [2] | [3] | [4] | [5] | [6] | [7] | [8] | [9]

NC(=O)C1(N2CCCCC2)CCN(CCCC(=O)c2ccc(F)cc2)CC1
inactive: [1] | [2] | [3] | [4] | [5] | [6] | [7] | [8] | [9]

CC(O)Cn1cnc2c1c(=O)n(C)c(=O)n2C (configuration not stated)
inactive: [1] | [2] | [3] | [4] | [5] | [6] | [7] | [8] | [9]

CC(C)Cn1cnc2c1c(=O)n(C)c(=O)n2C
inactive: [1] | [2] | [3] | [4] | [5] | [6] | [7] | [8] | [9]

CCC1NC(=O)c2cc(S(N)(=O)=O)c(Cl)cc2N1 (configuration not stated)
inactive: [1] | [2] | [3] | [4] | [5] | [6] | [7] | [8] | [9]

CC[N+](C)(CC)CCOC(=O)C(O)(c1ccccc1)C1CCCCC1 (configuration not stated)
inactive: [1] | [2] | [3] | [4] | [5] | [6] | [7] | [8] | [9]

Cc1cc(C)cc(OCC2CNC(=O)O2)c1 (configuration not stated)
inactive: [1] | [2] | [3] | [4] | [5] | [6] | [7] | [8] | [9]

C=C[C@@]1(C)CC(=O)[C@]2(O)[C@@]3(C)[C@@H](O)CCC(C)(C)[C@@H]3[C@H](O)[C@H](OC(C)=O)[C@@]2(C)O1
inactive: [1] | [2] | [3] | [4] | [5] | [6] | [7] | [8] | [9]

COc1ccc(C(Cl)=C(c2ccc(OC)cc2)c2ccc(OC)cc2)cc1
inactive: [1] | [2] | [3] | [4] | [5] | [6] | [7] | [8] | [9]

CCCCCCCC/C=C\CCCCCCCCN
inactive: [1] | [2] | [3] | [4] | [5] | [6] | [7] | [8] | [9]

CN(Cc1ccc(C(C)(C)C)cc1)Cc1cccc2ccccc12
inactive: [1] | [2] | [3] | [4] | [5] | [6] | [7] | [8] | [9]

OCc1ccccn1
inactive: [1] | [2] | [3] | [4] | [5] | [6] | [7] | [8] | [9]

CCOC(=O)Nc1ccc2c(c1)N(C(=O)CCN1CCOCC1)c1ccccc1S2
inactive: [1] | [2] | [3] | [4] | [5] | [6] | [7] | [8] | [9]

CC(C)(C)CC(C)(C)c1ccc(O)c(-n2nc3ccccc3n2)c1
inactive: [1] | [2] | [3] | [4] | [5] | [6] | [7] | [8] | [9]

O=C(O)CCc1nc2ccccc2[nH]1
inactive: [1] | [2] | [3] | [4] | [5] | [6] | [7] | [8] | [9]

CCOC(=O)[C@H](CCc1ccccc1)N[C@@H](C)C(=O)N1[C@H](C(=O)O)C[C@@H]2CCC[C@@H]21
inactive: [1] | [2] | [3] | [4] | [5] | [6] | [7] | [8] | [9]

CC(C)(C)NCC(O)COc1cccc2c1C[C@H](O)[C@H](O)C2 (some centres not stated)
inactive: [1] | [2] | [3] | [4] | [5] | [6] | [7] | [8] | [9]

Cc1ccccc1OCC(O)CO (configuration not stated)
inactive: [1] | [2] | [3] | [4] | [5] | [6] | [7] | [8] | [9]

C[N+]12CCC(CC1)C(OC(=O)C(O)(c1ccccc1)c1ccccc1)C2 (configuration not stated)
inactive: [1] | [2] | [3] | [4] | [5] | [6] | [7] | [8] | [9]

CCOC(=O)c1ccc(N)cc1
inactive: [1] | [2] | [3] | [4] | [5] | [6] | [7] | [8] | [9]

FC1(F)C(F)(F)C(F)(F)C2(F)C(F)(F)C(F)(F)C(F)(F)C(F)(F)C2(F)C1(F)F (configuration not stated)
inactive: [1] | [2] | [3] | [4] | [5] | [6] | [7] | [8] | [9]

CCc1cc(Cl)c(OC)c(C(=O)NC[C@@H]2CCCN2CC)c1O
inactive: [1] | [2] | [3] | [4] | [5] | [6] | [7] | [8] | [9]

CCCCCCCCCCCCCC(=O)OC(C)C
inactive: [1] | [2] | [3] | [4] | [5] | [6] | [7] | [8] | [9]

CC1CCc2c(N3CCC(O)CC3)c(F)cc3c(=O)c(C(=O)O)cn1c23 (configuration not stated)
inactive: [1] | [2] | [3] | [4] | [5] | [6] | [7] | [8] | [9]

CCC(Cc1c(I)cc(I)c(N)c1I)C(=O)O (configuration not stated)
inactive: [1] | [2] | [3] | [4] | [5] | [6] | [7] | [8] | [9]

COc1cc(N)c(Cl)cc1C(=O)NC1CCN(Cc2ccccc2)CC1
inactive: [1] | [2] | [3] | [4] | [5] | [6] | [7] | [8] | [9]

CC(C)Cc1ccc(CC(=O)O)cc1
inactive: [1] | [2] | [3] | [4] | [5] | [6] | [7] | [8] | [9]

O=C1c2cccc3c2[C@H](CCC3)CN1[C@@H]1CN2CCC1CC2
inactive: [1] | [2] | [3] | [4] | [5] | [6] | [7] | [8] | [9]
